Mdm2-MdmX inh: inhibitors of human Mdm2-MdmX association, primary screen, cell-based, luminescence, split luciferase, SaOS-2, uHTS; Protein Mdm4 (Homo sapiens) + E3 ubiquitin-protein ligase Mdm2 (Homo sapiens), …; SaOS-2 split-luciferase Mdm2/MdmX complementation; inhibition, % at 8 µM; 3% of 330,000 active;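 active means inhibition of at least 50% at 8 µM in the primary screen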
697 NFkB inh: inhibitors of PMA/ionomycin-induced NF-kB reporter, 697 cells, primary screen, B-cell NF-kB inhibitor project, cell-based, luminescence, uHTS | 697 B-cell NF-kB luciferase reporter, 16 h | inhibition, % at 4 µM | 0.33% of 330,000 active; in the data active means inhibition above about 35%
Jurkat NFkB inh: inhibitors of induced NF-kB luciferase reporter, primary screen, TCR NF-kB activation inhibitor project, cell-based, luminescence, uHTS; Jurkat, PMA/ionomycin-induced NF-kB luciferase reporter; inhibition, % at 4 µM; 0.53% of 330,000 active; in the data active means inhibition above about 50%
aSyn UTR inh: MLPCN primary screen, SNCA 5' untranslated region | alpha-synuclein 5'UTR reporter, inhibitor activity | inhibition, % (tested at 7.5 µM) | 0.82% of 300,000 active; in the data active means inhibition above about 60%;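 further: H4 neuroglioblastoma cells stably carrying SNCA 5'UTR luciferase fusion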
Gli-Sufu antag: Gli-Sufu pathway antagonists, primary screen, luciferase luminescence, Sufu-KO-LIGHT cells, uHTS. 0.74% of 340,000 active. inhibition, % at 5 µM. Sufu-KO-LIGHT fibroblasts, Gli luciferase reporter luminescence;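 active means inhibition above about 55%, limit read from the data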
KLF5 inh: KLF5 expression inhibitors, primary screen, DLD-1 cells, luminescence; 0.23% of 290,000 active; inhibition, % at 5 µM; DLD-1 KLF5 promoter-luciferase reporter;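 active means inhibition above a per-plate limit of that plate's mean compound inhibition plus 3 SD, cut at about 60% in these data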;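 further: higher means less KLF5 promoter-driven luciferase light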
Jurkat NFkB conf: PMA/ionomycin-induced NF-kB reporter inhibitors, Jurkat retest, confirmation, T-cell NF-kB inhibitor project, cell-based, luminescence, single concentration; shares compounds with Jurkat NFkB inh; Jurkat NF-kB luciferase, 16 h; inhibition, % at 4 µM; 27% of 2,700 active; AID 435020, 2010;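 active means inhibition reaching about 45% at 4 µM in either replicate, limit read from the data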
Numbers stand for hits; n = inactive; u = inconclusive; x = not tested or not shown. This is a sample that favours compounds with a hit; in the whole collection about 4.1% have one here.

SMILES	Mdm2-MdmX inh	697 NFkB inh	Jurkat NFkB inh	aSyn UTR inh	Gli-Sufu antag	KLF5 inh	Jurkat NFkB conf
COc1ccc(-c2cc(-c3ccc(C)cc3)n[nH]2)c(O)c1	n	n	n	n	n	n	x
CCc1cccc(C)c1NC(=S)N(CCN(C)C)C(C)c1cccnc1 (stereo not given)	n	n	n	n	n	n	x
N/C(=N\OC(=O)c1ccccc1Cl)c1ccc(Cl)cc1	n	n	n	n	n	n	n
O=C(Nc1cccc2ccccc12)OC1C=CS(=O)(=O)C1 (stereo not given)	n	n	90	n	n	n	65
O=C(CSc1ccccc1F)NC(=O)c1ccccc1Br	n	n	n	x	n	x	x
O=C(Nc1ccc(Cl)cc1F)C1CCN(S(=O)(=O)c2cccc3nonc23)CC1	n	n	n	n	n	n	x
N=c1c2c(n(Cc3ccc([N+](=O)[O-])cc3)c3c1CCC3)CCCC2	n	n	n	n	n	n	x
Cc1c(NC(=O)C(C)OC(=O)/C=C/c2ccc3c(c2)OCO3)c(=O)n(-c2ccccc2)n1C (stereo not given)	n	n	n	n	n	n	x
C/C(=N\Nc1cccc2cccnc12)c1ccc[nH]1	n	n	n	n	n	n	n
O=C(COC(=O)C1CC1)Nc1ccc(N=Nc2ccccc2)cc1	n	n	n	n	n	n	n
Cc1occc1C(=O)Nc1ccc([N+](=O)[O-])cc1Br	n	n	n	n	n	n	x
Cc1cc(C)nc(SC2=CS(=O)(=O)c3ccccc32)n1	n	n	n	n	n	n	x
CCc1nnc(NC(=O)c2ccc(S(=O)(=O)N(CC)Cc3ccccc3)cc2)o1	n	n	n	n	n	n	x
O=C(NCc1ccc(Cl)cc1)c1cc([N+](=O)[O-])ccc1Cl	n	n	60	n	n	n	n
C/C(=N\N1CCN(Cc2ccccc2Cl)CC1)c1ccc([N+](=O)[O-])cc1	n	n	51	n	n	n	n
COc1ccc(C(=O)CSc2nnc(-c3ccc(C)cc3)o2)cc1	n	n	n	n	n	n	x
CN(N)c1ccc2c(C(F)(F)F)cc(C(F)(F)F)nc2n1	n	n	n	n	n	n	x
COc1cc(OC)cc(C(=O)NCC(=O)N2CC=C(c3ccccc3)CC2)c1	n	n	70	x	n	x	n
Cc1cc(Sc2ccc([N+](=O)[O-])cn2)ccc1Br	n	n	62	n	n	x	n
O=C(Nc1ccc(C(=O)N2CCOCC2)cc1)c1cc(-c2cccnc2)nc2ccc(Br)cc12	n	n	n	n	n	n	x
COc1ccc(-c2nnc(SCC(C)C)o2)cc1	n	n	n	n	n	n	n
O=C(COc1ccccc1-c1ccccc1)N/N=C/c1cccc2ccccc12	n	n	56	75	n	n	51
C/C(=N\N1CCN(c2ccccc2)CC1)c1ccc(O)cc1	n	n	n	n	n	n	x
Cc1ccc(C(=O)/C=C\Nc2ccc(C)c(C)c2)cc1	n	n	n	n	n	n	n
O=C(NCCC(=O)N1CCN(S(=O)(=O)c2ccccc2Cl)CC1)Nc1ccccc1	n	n	n	x	n	x	x
SMILES	Mdm2-MdmX inh	697 NFkB inh	Jurkat NFkB inh	aSyn UTR inh	Gli-Sufu antag	KLF5 inh	Jurkat NFkB conf
C/C(=N\NC(=O)c1ccccc1Cl)c1ccccn1	n	n	89	82	64	n	n
COc1cccc(Oc2cnc(N)nc2-c2ccc(OC)cc2O)c1	n	n	50	n	n	n	n
Cn1cc(/C=N/n2cnc3scc(-c4ccccc4)c3c2=O)c2ccccc21	n	n	63	66	n	n	n
O=C(/C=C/c1cccc(F)c1)N1CCc2ccccc21	n	n	n	n	n	n	n
CC(=O)N/C(=C\c1ccccc1)C(=O)OC/C=C/c1ccccc1	n	n	n	n	n	n	x
Fc1ccccc1Cn1nnc(-c2ccc3c(c2)OCO3)n1	n	n	n	n	n	n	n
CC1CCN(C(=O)c2[nH]cnc2C(=O)N[C@@H](C)c2ccccc2)CC1	n	n	n	x	n	x	x
N#Cc1cc2c(nc1S(=O)(=O)Cc1ccccc1)CCCC2	n	n	n	n	n	n	x
O=c1oc(C2(O)CCCCC2)cc2ccccc12	n	n	n	x	n	x	x
Cc1ccc(O)c(N/C=C/C(=O)c2ccc(F)cc2)c1	n	n	85	n	n	n	n
CC(C)NC(=O)C1CCN(S(=O)(=O)c2ccc(N3CCCC3=O)cc2)CC1	n	n	79	n	n	n	n
COc1cccc(Nc2cc(C)nc3ccccc23)c1	n	n	n	n	n	n	x
Oc1[nH]c2ccccc2c1N=Nc1nc2ccccc2s1	n	n	n	n	n	n	n
Nn1c(SCC(=O)NC2CCCc3ccccc32)nnc1-c1ccc(Cl)cc1Cl (stereo not given)	x	x	x	x	x	n	x
O=C(CSc1ccccc1)Nc1ccc2c(c1)OCCO2	n	n	n	n	n	n	n
NC(=O)C1CCCN(CC(O)COCc2ccc(Cl)cc2)C1 (stereo not given)	n	n	n	n	n	n	x
c1ccc(-c2nc(N3CCOCC3)c3ccccc3n2)nc1	n	n	n	n	n	n	x
O=C1CCC(=O)N1CCC(c1ccc(F)cc1)c1ccco1 (stereo not given)	n	n	n	n	n	n	x
N#CCC(CNc1ncc(C(F)(F)F)cc1Cl)OC(=O)c1ccc(Cl)cc1Cl (stereo not given)	n	n	70	n	n	n	n
Cc1cc(-c2ccc3c(c2)COc2c4ccccc4nn2-3)on1	n	n	n	n	n	x	n
Cc1nc2ccc(NC(=O)c3cc(Cl)ccn3)cc2s1	n	n	n	n	n	n	n
S=C(c1ccc(-c2cccc(Cl)c2)o1)N1CCCCC1	n	n	n	n	n	n	n
Cc1nonc1OCCN1CCN(c2ccc([N+](=O)[O-])cc2)CC1	n	n	58	n	n	n	n
COc1ccccc1C(CNC(=O)C1CCN(C(=O)Nc2ccccc2)CC1)N1CCCC1 (stereo not given)	n	n	n	x	n	x	x
COc1ccc(NC(=O)CN(C)C(=O)/C=C/c2ccc(S(=O)(=O)N3CCCCCC3)cc2)cc1	n	n	n	u	n	x	x
Cc1ccccc1S(=O)(=O)Oc1cccc2c(O)cccc12	n	n	n	n	n	n	x
Cc1ccc(C(=O)/C=C/Nc2ccc([N+](=O)[O-])cc2Br)cc1	n	n	n	n	n	n	n
CCc1ccc(N=c2c([N+](=O)[O-])nn(-c3ccc4c(c3)OCCO4)n2O)cc1	n	n	n	n	n	n	x

Bioassay records (PubChem)
